The record followed here is the supplement of paper PMC8866396.

The subject of one assay is IL-6-GFP PC-9GR. Put plainly: cell viability (CCK-8 OD) relative to DMSO control (fraction of control); higher = more viable cells. The note with it: compound concentration: 10 uM; treatment time: 48 h. In a few lines: (§1)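 A purchased 510-compound library was screened at a final 10 μM for 48 h against PC-9 and PC-9GR lung cancer cells overexpressing IL-6-GFP via a lentiviral construct, seeded at 3000 cells/well in 96-well plates. GFP imaging was done on a parallel plate set. For viability, CCK-8 absorbance was recorded and each well's optical density was divided by that of the vehicle control well. There were two independent replicates.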

For another assay, the system named is IL-6-GFP PC-9. Described as above. Particulars: compound concentration: 10 uM; treatment time: 48 h. Put shortly:
as §1

± gives the standard deviation of the averaged measurements.

In the case of `Cc1nnc(C(=O)NC(C)(C)c2nc(C(=O)NCc3ccc(F)cc3)c(O)c(=O)n2C)o1` [Raltegravir (MK-0518)], the cell viability stood at 1.21 ± 0.063 with IL-6-GFP PC-9GR and 1.39 ± 0.3 in the assay with IL-6-GFP PC-9.

For `O=C(NCC1CN(c2ccc(N3CCOCC3=O)cc2)C(=O)O1)c1ccc(Cl)s1` (configuration not stated) [Rivaroxaban], the cell viability in the assay on IL-6-GFP PC-9GR was determined as 0.949 ± 0.11; in the assay with IL-6-GFP PC-9, 0.98 ± 0.11.

As to `CC12CCC(=O)C=C1CCC1C2C(O)CC2(C)C1CCC2(O)C(=O)CO` (configuration not stated) [Hydrocortisone], the cell viability with IL-6-GFP PC-9GR came out at 1.41 ± 0.42; with IL-6-GFP PC-9, 0.995 ± 0.24.

Consider `CC1(C)C2CCC1(C)C(O)C2` (configuration not stated) [Borneol], for which the cell viability was found to be 1.27 ± 0.36 in the assay on IL-6-GFP PC-9GR and 0.778 ± 0.016 in the assay on IL-6-GFP PC-9.

Turning to `NC(=O)c1cccc2cn(-c3ccc(C4CCCNC4)cc3)nc12` (configuration not stated) [Niraparib (MK-4827)], the cell viability in the assay on IL-6-GFP PC-9GR was found to be 0.841 ± 0.011; in the assay with IL-6-GFP PC-9, 0.918 ± 0.045.

In the case of `Cc1cccc(N(C)C(=S)Oc2ccc3ccccc3c2)c1` [Tolnaftate], the values for the cell viability in the assay with IL-6-GFP PC-9GR and with IL-6-GFP PC-9 were 1.38 ± 0.047 and 0.8891 ± 0.0065, respectively.

For the compound `CC(=O)Nc1cccc(-n2c(=O)n(C3CC3)c(=O)c3c(Nc4ccc(I)cc4F)n(C)c(=O)c(C)c32)c1`, the cell viability in the assay on IL-6-GFP PC-9GR amounted to 1.04 ± 0.14; with IL-6-GFP PC-9, 0.791 ± 0.31.

As to `COc1ccc2cc(C(C)C(=O)[O-])ccc2c1.[Na+]` (configuration not stated) [Naproxen Sodium], the cell viability with IL-6-GFP PC-9GR was 1.36 ± 0.035; in the assay on IL-6-GFP PC-9, 1.16 ± 0.16.

In the case of `Cn1cnc2c(F)c(Nc3ccc(Br)cc3F)c(C(=O)NOCCO)cc21`, the cell viability worked out at 0.812 ± 0.043 with IL-6-GFP PC-9GR and 1.2 ± 0.19 in the assay with IL-6-GFP PC-9.

Take `Cc1ccc(C(=O)c2ccc(CC(=O)O)n2C)cc1` [Tolmetin]: the cell viability with IL-6-GFP PC-9GR worked out at 1.11 ± 0.13; in the assay on IL-6-GFP PC-9, 1.29 ± 0.02.

Consider `CC(=O)Nc1ccc(CC(=O)O)cc1` [Actarit], for which the cell viability in the assay on IL-6-GFP PC-9GR is 1.61 ± 0.35; in the assay with IL-6-GFP PC-9 it was 1.15 ± 0.07.

As for `CCN(CC)Cc1cc(Nc2ccnc3cc(Cl)ccc23)ccc1O.Cl.Cl.O.O` [Amodiaquine dihydrochloride dihydrate], the results for the cell viability in the assay with IL-6-GFP PC-9GR and in the assay with IL-6-GFP PC-9 were 1.05 ± 0.011 and 0.756 ± 0.039, respectively.

`Cl.Nc1ccn(C2OC(CO)C(O)C2(F)F)c(=O)n1` (configuration not stated) [Gemcitabine HCl]: the cell viability was 0.596 ± 0.012 with IL-6-GFP PC-9GR and 0.566 ± 0.046 in the assay with IL-6-GFP PC-9.

`CC1CC2C3CCC4=CC(=O)C=CC4(C)C3(Cl)C(O)CC2(C)C1(OC(=O)c1ccco1)C(=O)CCl` (configuration not stated) [Mometasone furoate]: the cell viability amounted to 1.12 ± 0.11 in the assay on IL-6-GFP PC-9GR and 0.93 ± 0.076 in the assay with IL-6-GFP PC-9.

Turning to `CCN1CCN(Cc2ccc(Nc3ncc(F)c(-c4cc(F)c5nc(C)n(C(C)C)c5c4)n3)nc2)CC1` [Abemaciclib], the cell viability was 0.668 ± 0.14 with IL-6-GFP PC-9GR and 0.746 ± 0.094 in the assay on IL-6-GFP PC-9.

`Nc1nc(Cl)nc2c1ncn2C1CC(O)C(CO)O1` (configuration not stated) [Cladribine]: the cell viability was 0.941 ± 0.059 with IL-6-GFP PC-9GR and 0.762 ± 0.076 in the assay with IL-6-GFP PC-9.

For the compound `CCOC(=O)c1ccc(C#Cc2ccc3c(c2)C(C)(C)CCS3)nc1` [Tazarotene], the results for the cell viability in the assay on IL-6-GFP PC-9GR and in the assay with IL-6-GFP PC-9 were 1.32 ± 0.14 and 1.15 ± 0.041, respectively.

In the case of `CC(O)CO.CCOc1ccc(Cc2cc(C3OC(CO)C(O)C(O)C3O)ccc2Cl)cc1.O` (configuration not stated) [Dapagliflozin propanediol monohydrate], the cell viability with IL-6-GFP PC-9GR turned out to be 1.07 ± 0.13; in the assay on IL-6-GFP PC-9, 1.14 ± 0.11.

On to `CNCc1ccc(-c2[nH]c3cc(F)cc4c3c2CCNC4=O)cc1.O=P(O)(O)O`, for which the cell viability with IL-6-GFP PC-9GR stood at 0.93 ± 0.16; with IL-6-GFP PC-9, 1.05 ± 0.15.

Take `CCC(C)C(=O)OC1CC(O)C=C2C=CC(C)C(CCC(O)CC(O)CC(=O)O)C21` (configuration not stated) [Pravastatin]: the cell viability with IL-6-GFP PC-9GR came out at 1.48 ± 0.39; in the assay with IL-6-GFP PC-9, 0.999 ± 0.22.

Regarding `COc1ccc2cc(CCC(C)=O)ccc2c1` [Nabumetone], the cell viability with IL-6-GFP PC-9GR was 1.29 ± 0.24; in the assay on IL-6-GFP PC-9, 1.11 ± 0.13.

On to `O=S(=O)([O-])CCS.[Na+]` [Mesna], for which the cell viability in the assay on IL-6-GFP PC-9GR was 1.23 ± 0.2; in the assay with IL-6-GFP PC-9, 0.95 ± 0.07.

For the compound `COc1cc2ncnc(Nc3ccc(F)c(Cl)c3)c2cc1OCCCN1CCOCC1.Cl` [Gefitinib hydrochloride], the figures for the cell viability with IL-6-GFP PC-9GR and in the assay on IL-6-GFP PC-9 were 0.91868 ± 0.00075 and 0.6584 ± 0.0058, respectively.

For the compound `Oc1ccc(/C=C/c2cc(O)cc(O)c2)cc1` [Resveratrol], the values for the cell viability in the assay on IL-6-GFP PC-9GR and in the assay with IL-6-GFP PC-9 were 1.38 ± 0.065 and 1.37 ± 0.064, respectively.

As for `CC1=NN(c2ccc(C)c(C)c2)C(=O)/C1=N\Nc1cccc(-c2cccc(C(=O)O)c2)c1O.NCCO.NCCO` [Eltrombopag Olamine], the cell viability with IL-6-GFP PC-9GR was 1.23 ± 0.034; in the assay on IL-6-GFP PC-9 it was 0.966 ± 0.02.

With `CCc1cccc2c3c([nH]c12)C(CC)(CC(=O)O)OCC3` (configuration not stated) [Etodolac], the cell viability with IL-6-GFP PC-9GR came out at 1.22 ± 0.018; in the assay with IL-6-GFP PC-9, 0.989 ± 0.076.

Consider `CC(C)Cc1ccc(C(C)C(=O)O)cc1.NCCCCC(N)C(=O)O` (configuration not stated) [Ibuprofen Lysine], for which the cell viability amounted to 1.28 ± 0.21 in the assay on IL-6-GFP PC-9GR and 1.25 ± 0.29 in the assay on IL-6-GFP PC-9.

For the compound `C[Se]CC[C@H](N)C(=O)O` [L-SelenoMethionine], the cell viability came to 1.19 ± 0.22 in the assay with IL-6-GFP PC-9GR and 1.28 ± 0.098 in the assay with IL-6-GFP PC-9.

Consider `CC(C(=O)O)c1cccc(C(=O)c2ccccc2)c1` (configuration not stated) [Ketoprofen], for which the cell viability amounted to 1.64 ± 0.37 in the assay on IL-6-GFP PC-9GR and 1.02 ± 0.11 with IL-6-GFP PC-9.

With `CCC(C(=O)O)c1ccc(N2Cc3ccccc3C2=O)cc1` (configuration not stated) [Indobufen], the cell viability was determined as 0.908 ± 0.059 with IL-6-GFP PC-9GR and 1.11 ± 0.049 in the assay with IL-6-GFP PC-9.

Take `CC/C(=C(\c1ccccc1)c1ccc(OCCN(C)C)cc1)c1ccccc1.O=C(O)CC(O)(CC(=O)O)C(=O)O` [Tamoxifen]: the cell viability came to 1.2165 ± 0.0005 in the assay on IL-6-GFP PC-9GR and 0.589 ± 0.053 in the assay on IL-6-GFP PC-9.
